The values below come from PubChem BioAssay AID1559 (National Center for Advancing Translational Sciences (NCATS), 2009).

Inconclusive results are not listed. Unmarked numbers belong to inactive results. The source made the active and inactive calls. Calls follow the shape of the dose curve; as a rule, active = well fitted curve in the direction sought with a large enough effect; inconclusive = small, poorly fitted or top-dose-only effect, or another doubt; inactive = no such curve, though single readings can be large or run the other way.

Sequence of Microtubule-associated protein tau (Homo sapiens) (P10636 561-689 P618L limits assumed): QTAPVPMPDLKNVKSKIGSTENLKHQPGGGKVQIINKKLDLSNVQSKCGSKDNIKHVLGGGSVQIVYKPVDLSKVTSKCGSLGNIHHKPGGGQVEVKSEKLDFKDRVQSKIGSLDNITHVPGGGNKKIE

This experiment deals with Microtubule-associated protein tau (Homo sapiens) (UniProt P10636). Put plainly: Confirmation Concentration-Response Assay for Inhibitors of Tau Fibril Formation, Fluorescence Polarization. To be noted: recombinant tau K18 P301L (four-repeat tau fragment) heparin fibrillization, Alexa594 FP; series mostly up to 57.1 µM; activity change, negative = inhibition: at the top concentration. The text has this:
NIH Molecular Libraries Probe Production Network [MLPCN] NIH Chemical Genomics Center [NCGC] MLPCN Grant: X01 MH083262-01 Assay Provider: Carlo Ballatore, University of Pennsylvania NCGC Assay Overview: The microtubule-associated protein tau is an abundant protein in the axons of neurons that stabilizes microtubules. With its ability to modulate microtubule dynamics, tau contributes directly or indirectly, to key structural and regulatory cellular functions. Particularly important is the influence tau exerts on axonal transport, which allows signaling molecules, trophic factors and other essential cellular constituents to travel along the axons. Under pathological conditions, tau becomes sequestered into insoluble aggregates called neurofibrillary tangles. This phenomenon is believed to have pathological consequences by promoting axonal transport deficits that ultimately lead to synaptic dysfunction and neuronal loss. To identify inhibitors of tau aggregation, a heparin-induced tau fibril formation assay was used that employed a recombinantly expressed fragment of tau, K18 (Q242-E372), bearing a P301L mutation (Gustke et al. 1994; Hong et al. 1998). […] Gustke, N., B. Trinczek, et al. (1994). "Domains of tau protein and interactions with microtubules." Biochemistry 33(32): 9511-22. Hong, M., V. Zhukareva, et al. (1998). "Mutation-specific functional impairments in distinct tau isoforms of hereditary FTDP-17." Science 282(5395): 1914-7. Li, W. and V. M. Lee (2006). "Characterization of two VQIXXK motifs for tau fibrillization in vitro." Biochemistry 45(51): 15692-701. von Bergen, M., S. Barghorn, et al. (2001). "Mutations of tau protein in frontotemporal dementia promote aggregation of paired helical filaments by enhancing local beta-structure." J Biol Chem 276(51): 48165-74.
For screening, 2 uL/well human K18 P301L (15 uM unlabeled and 0.24 uM Alexa 594-labeled tau final concentrations) in reagent buffer (100 mM sodium acetate pH 7) was dispensed into black solid 1536-well plates (Grenier) using a solenoid-based dispenser. Following transfer of 23 nL compound or DMSO vehicle by a pin tool, 2 uL/well heparin (20 uM final concentration) in reagent buffer was added and the plate centrifuged 15 s at 1000 RPM. Plates were incubated 6 hr at 37 C and then 1 uL/well ThT (30 uM final concentration) was added. After a 1 hr ambient incubation, the plates were read by an Envision (Perkin Elmer) to monitor Alexa 594 FP (555 nm excitation and 632 nm emission). Keywords: NIH Roadmap, MLPCN, MLI, MLSMR, NCGC, qHTS, tau, tauopathies, Alzheimer's disease, fibril, neurodegeneration, aggregation
(In general: In fluorescence polarisation assays a small probe gives low polarisation when free and higher when bound to something large.)
On to `CCOC(=O)N1CCN(C(=O)CN2C(=O)/C(=C\c3cccc(OC)c3)SC2=S)CC1`, for which the “activity change, negative = inhibition” value was -18.3%.

In the case of `CCOC(=O)c1nn(-c2ccccc2)c(=O)c(C#N)c1C`, the “activity change, negative = inhibition” value was -3.79%.

Regarding `CCOC(=O)c1ccc(-n2nc(C(=O)OCC)c3csc(N)c3c2=O)cc1`, the “activity change, negative = inhibition” value is -19.3%.

On to `COc1ccc(OC)c(NC(=O)c2c(NCc3cccs3)sc3c2CCCC3)c1`, for which the “activity change, negative = inhibition” value was 10.3%.

As to `Cc1cc2c(N)cccc2nn1`, the Potency was 39.8 µM (active).

Consider `Cn1[nH]c(CSc2ccc(Cl)cc2)cc1=O`, for which the “activity change, negative = inhibition” value is -3.05% [at 100 µM].

On to `CCOC(=O)c1nn(-c2cccc(C(F)(F)F)c2)c(=O)c2c(N)scc12`, for which the “activity change, negative = inhibition” value was -12.7%.

Consider `COc1ccc(CNC(=O)Cn2nc(C)n3cccc3c2=O)cc1`, for which the “activity change, negative = inhibition” value is -2.55% [at 100 µM].

Take `COC(=O)CSc1nc2ccc(NC(=O)CSc3nnnn3Cc3ccccc3)cc2s1`: the “activity change, negative = inhibition” value is -9.6% [at 100 µM].

Take `O=C(CSc1nc2scc(-c3ccco3)c2c(=O)n1-c1ccccc1)N1CCOCC1`: the “activity change, negative = inhibition” value was -7.95%.

With `O=S(=O)(c1ccc2nc(-c3ccco3)c(-c3ccco3)nc2c1)N1CCOCC1`, the Potency was 7.94 µM (active).

Consider `NC[C@@H](O)c1ccc(O)c(O)c1`, for which the “activity change, negative = inhibition” value was -5.2% [at 100 µM].

For `CCOC(=O)c1nn(-c2ccc(C)c(C)c2)c(=O)c2c(N)scc12`, the “activity change, negative = inhibition” value is -29.4%.

With `CCN(CC)S(=O)(=O)c1cccc(NC(=O)Nc2cccc(C(F)(F)F)c2)c1`, the Potency was 2.82 µM (active).

In the case of `COC(=O)C1CCc2sc(NC(=O)Cc3ccccc3)c(C(=O)Nc3ccc(Cl)cc3)c21` (configuration not stated), the “activity change, negative = inhibition” value was 2.38%.

Turning to `Cn1cc(Cl)c(C(=O)Nc2cccc(Cl)c2Cl)n1`, the “activity change, negative = inhibition” value was -4.85% [at 100 µM].

`O=C(Nc1nnc(S(=O)(=O)Nc2ccccc2)s1)C1CCCCC1`: the “activity change, negative = inhibition” value was -5.85% [at 100 µM].

As to `COc1ccc2c(c1)c(CC(=O)Nc1ccc(C(C)=O)cc1)c(C)n2C(=O)c1ccc(Cl)cc1`, the “activity change, negative = inhibition” value is -10.6% [at 100 µM].

Consider `COc1ccc(NC(=O)C2CCN(S(=O)(=O)c3c(C)noc3/C=C/c3cccs3)CC2)cc1Cl`, for which the “activity change, negative = inhibition” value is -9.5% [at 100 µM].

`Cc1[nH]c(=O)c(C#N)cc1-c1ccncc1`: the “activity change, negative = inhibition” value is -0.55% [at 100 µM].

Regarding `CCOC(=O)c1nn(-c2ccccc2)c(=O)c2c(NC(=O)c3ccccc3)scc12`, the “activity change, negative = inhibition” value was -5.82%.

Turning to `Cc1sc(N)c2c(=O)n(-c3ccccc3)ncc12`, the “activity change, negative = inhibition” value was -17.1%.

For `O=C(Nc1nc2ccc(S(=O)(=O)N3CCCC3)cc2s1)c1ccc(F)cc1`, the “activity change, negative = inhibition” value was -4.75% [at 100 µM].

Regarding `CCOC(=O)c1nn(-c2ccccc2)c(=O)c2c(N)sc(C)c12`, the “activity change, negative = inhibition” value was -12.8%.

In the case of `O=C(Cc1ccccc1)Nc1sc2c(c1C(=O)Nc1cccc(Cl)c1)CCCC2`, the “activity change, negative = inhibition” value is 0.795%.

Take `Cc1ccc(N(C)S(=O)(=O)c2nnc(NC(=O)C3CCCCC3)s2)cc1`: the “activity change, negative = inhibition” value was -6% [at 100 µM].

On to `O=C(Cc1ccccc1)Nc1sc2c(c1C(=O)Nc1ccc(Cl)cc1)CCOC2`, for which the “activity change, negative = inhibition” value is -15.8%.
